About 83,000 compounds went through this panel and 20% of them were active in at least one assay; those are over-represented in the sample as a whole.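 Step 1: grow cells in 96-well plates. Step 2: add test compound at a single concentration. Step 3: incubate 48 h. Step 4: record percent growth.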 Values without a mark were called inactive. Activity calls are given as the source filed them. Rule for the calls: active = growth percent below 10; inactive = the rest.
How the values were obtained:
Assay in all cases: NCI-60 one-dose screen, 48 h (100 = growth as untreated, 0 = no growth, -100 = all killed)
Conditions in all cases: 10 µM unless noted
NCI-H23 lung = system: NCI-H23 lung
NCI-H322M lung = system: NCI-H322M lung
HOP-62 NSCLC = system: HOP-62 NSCLC
NCI-H460 lung = system: NCI-H460 lung
HOP-92 NSCLC = system: HOP-92 NSCLC
NCI-H522 lung = system: NCI-H522 lung
A549/ATCC NSCLC = system: A549/ATCC NSCLC
786-0 renal = system: 786-0 renal
COLO 205 colon = system: COLO 205 colon
DU-145 prostate = system: DU-145 prostate
K-562 leukemia = system: K-562 leukemia
MALME-3M melanoma = system: MALME-3M melanoma
MDA-MB-231 breast = system: MDA-MB-231 breast
SF-268 CNS = system: SF-268 CNS
SF-295 CNS = system: SF-295 CNS
SF-539 CNS = system: SF-539 CNS
UACC-257 melanoma = system: UACC-257 melanoma
M14 melanoma = system: M14 melanoma
HCT-15 colon = system: HCT-15 colon
RXF 393 renal = system: RXF 393 renal

`O=C1/C=C/[C@@H](O)[C@@H]2C[C@@H](O)C[C@H]2/C=C/CCCCO1` gave a growth (NCI-H23 lung) of 13%, a growth (NCI-H322M lung) of 33.2% and a growth (HOP-62 NSCLC) of 23.8%. The growth (NCI-H460 lung) was 7.12% (active), the growth (HOP-92 NSCLC) was -3.95% (active) and the growth (NCI-H522 lung) was 19.4%. For the same compound, the growth (A549/ATCC NSCLC) was 23.1%, the growth (786-0 renal) was 3.17% (active) and the growth (COLO 205 colon) was -49.7% (active). It also gave a growth (DU-145 prostate) of 19.3%, a growth (K-562 leukemia) of 13.7% and a growth (MALME-3M melanoma) of 13.8%. For the same compound, the growth (MDA-MB-231 breast) was -21.2% (active), the growth (SF-268 CNS) was 11.7% and the growth (SF-295 CNS) was 21.9%. For the same compound, the growth (SF-539 CNS) was 17.8%, the growth (UACC-257 melanoma) was 9.88% (active) and the growth (M14 melanoma) was 30.2%. For the same compound, the growth (HCT-15 colon) was 19.8%.
`OC(c1ccccc1)c1nnc(SCc2ccccc2)n1Cc1ccccc1` (configuration not stated) showed a growth (NCI-H23 lung) of 98.2%, a growth (NCI-H322M lung) of 106% and a growth (HOP-62 NSCLC) of 91.5%. It also gave a growth (NCI-H460 lung) of 106%, a growth (HOP-92 NSCLC) of 58.8% and a growth (NCI-H522 lung) of 86.6%. For the same compound, the growth (A549/ATCC NSCLC) was 94.1%, the growth (786-0 renal) was 95.4% and the growth (COLO 205 colon) was 102%. For the same compound, the growth (DU-145 prostate) was 108%, the growth (K-562 leukemia) was 84.4% and the growth (MALME-3M melanoma) was 77.3%. The growth (MDA-MB-231 breast) was 103%, the growth (SF-268 CNS) was 94.2% and the growth (SF-295 CNS) was 83.4%. For the same compound, the growth (SF-539 CNS) was 101%, the growth (UACC-257 melanoma) was 103% and the growth (M14 melanoma) was 88%. The growth (HCT-15 colon) was 88.9%.
`CC(=O)O[C@@H]1/C=C/C(=O)N[C@@H](C)CCC/C=C/[C@@H]2CCC[C@H]21` showed a growth (NCI-H23 lung) of 98.2%, a growth (NCI-H322M lung) of 93.2% and a growth (HOP-62 NSCLC) of 99%. For the same compound, the growth (NCI-H460 lung) was 107%, the growth (HOP-92 NSCLC) was 92.9% and the growth (NCI-H522 lung) was 37.9%. For the same compound, the growth (A549/ATCC NSCLC) was 108%, the growth (786-0 renal) was 101% and the growth (COLO 205 colon) was 114%. It also gave a growth (DU-145 prostate) of 112%, a growth (K-562 leukemia) of 102% and a growth (MALME-3M melanoma) of 117%. It also gave a growth (MDA-MB-231 breast) of 122%, a growth (SF-268 CNS) of 104% and a growth (SF-295 CNS) of 98.6%. It also gave a growth (SF-539 CNS) of 94%, a growth (UACC-257 melanoma) of 101% and a growth (M14 melanoma) of 103%. The growth (HCT-15 colon) was 114%.
Work on `COc1ccccc1C(=O)/C=C/c1ccccc1` yielded a growth (NCI-H23 lung) of 83.4%, a growth (NCI-H322M lung) of 86.1% and a growth (HOP-62 NSCLC) of 86.9%. It also gave a growth (NCI-H460 lung) of 66.4%, a growth (HOP-92 NSCLC) of 80.6% and a growth (NCI-H522 lung) of 81.8%. The growth (A549/ATCC NSCLC) was 76.1%, the growth (786-0 renal) was 101% and the growth (COLO 205 colon) was 117%. For the same compound, the growth (DU-145 prostate) was 32.1%, the growth (K-562 leukemia) was 23.1% and the growth (MALME-3M melanoma) was 99.1%. The growth (MDA-MB-231 breast) was 97.6%, the growth (SF-268 CNS) was 80% and the growth (SF-295 CNS) was 89.9%. It also gave a growth (SF-539 CNS) of 91.6%, a growth (UACC-257 melanoma) of 92.6% and a growth (M14 melanoma) of 103%. For the same compound, the growth (HCT-15 colon) was 53.3%.
In the case of `COc1ccc(C2Nc3nc(OC)n(C)c(=O)c3N=C3c4ccccc4C(=O)C32)cc1` (configuration not stated), the growth (NCI-H23 lung) is reported as 100%, the growth (NCI-H322M lung) is reported as 106% and the growth (HOP-62 NSCLC) is reported as 91.1%. It also gave a growth (NCI-H460 lung) of 97%, a growth (HOP-92 NSCLC) of 81.9% and a growth (NCI-H522 lung) of 94.8%. For the same compound, the growth (A549/ATCC NSCLC) was 106%, the growth (786-0 renal) was 98.1% and the growth (COLO 205 colon) was 104%. It also gave a growth (DU-145 prostate) of 89.2%, a growth (K-562 leukemia) of 83.8% and a growth (MALME-3M melanoma) of 117%. The growth (MDA-MB-231 breast) was 92.2%, the growth (SF-268 CNS) was 81% and the growth (SF-295 CNS) was 6.96% (active). For the same compound, the growth (SF-539 CNS) was 89.8%, the growth (UACC-257 melanoma) was 127% and the growth (M14 melanoma) was 92.4%. It also gave a growth (HCT-15 colon) of 88.3%.
`COc1cc(C#N)cc2[nH]c(=O)oc12` showed a growth (NCI-H23 lung) of 104%, a growth (NCI-H322M lung) of 106% and a growth (HOP-62 NSCLC) of 103%. It also gave a growth (NCI-H460 lung) of 110%, a growth (HOP-92 NSCLC) of 95.5% and a growth (NCI-H522 lung) of 103%. For the same compound, the growth (A549/ATCC NSCLC) was 101%, the growth (786-0 renal) was 98.7% and the growth (COLO 205 colon) was 105%. It also gave a growth (DU-145 prostate) of 99%, a growth (K-562 leukemia) of 123% and a growth (MALME-3M melanoma) of 89.8%. For the same compound, the growth (RXF 393 renal) was 128%, the growth (SF-268 CNS) was 100% and the growth (SF-295 CNS) was 92.4%. The growth (SF-539 CNS) was 101%, the growth (UACC-257 melanoma) was 106% and the growth (M14 melanoma) was 102%. It also gave a growth (HCT-15 colon) of 95.6%.
In the case of `COc1ccc(C2Nc3ncnc(N)c3N=C3c4ccccc4C(=O)C32)cc1` (configuration not stated), the growth (NCI-H23 lung) is reported as 101%, the growth (NCI-H322M lung) is reported as 101% and the growth (HOP-62 NSCLC) is reported as 85.2%. It also gave a growth (NCI-H460 lung) of 104%, a growth (HOP-92 NSCLC) of 55.4% and a growth (NCI-H522 lung) of 101%. It also gave a growth (A549/ATCC NSCLC) of 96.3%, a growth (786-0 renal) of 93.5% and a growth (COLO 205 colon) of 93.2%. It also gave a growth (DU-145 prostate) of 102%, a growth (K-562 leukemia) of 84.5% and a growth (MALME-3M melanoma) of 101%. For the same compound, the growth (MDA-MB-231 breast) was 97.9%, the growth (SF-268 CNS) was 84% and the growth (SF-295 CNS) was 96.9%. The growth (SF-539 CNS) was 100%, the growth (UACC-257 melanoma) was 102% and the growth (M14 melanoma) was 94.8%. The growth (HCT-15 colon) was 89.4%.
With `C=C1C(=O)O[C@H]2[C@H]1CC/C(COC(=O)/C=C\C(=O)O)=C\CC[C@@]1(C)O[C@@H]21` the growth (NCI-H23 lung) was 98.9%, the growth (NCI-H322M lung) was 105% and the growth (HOP-62 NSCLC) was 99.2%. The growth (NCI-H460 lung) was 107%, the growth (HOP-92 NSCLC) was 108% and the growth (NCI-H522 lung) was 97.5%. For the same compound, the growth (A549/ATCC NSCLC) was 105%, the growth (786-0 renal) was 109% and the growth (DU-145 prostate) was 112%. The growth (K-562 leukemia) was 109%, the growth (MALME-3M melanoma) was 99.8% and the growth (MDA-MB-231 breast) was 103%. For the same compound, the growth (RXF 393 renal) was 111%, the growth (SF-268 CNS) was 100% and the growth (SF-295 CNS) was 96.7%. The growth (SF-539 CNS) was 93.2%, the growth (UACC-257 melanoma) was 99.8% and the growth (M14 melanoma) was 110%. It also gave a growth (HCT-15 colon) of 105%.

From PubChem BioAssay (NCI)
